# Experimental data taken from PubChem BioAssay AID504834 (National Center for Advancing Translational Sciences (NCATS), 2011).
# The campaign covered roughly 320,000 compounds. About 22,000 (6.9%) were called active. Roughly 27% stayed inconclusive and do not appear here. This is one part of a sample in which actives are shown more often than they occur. Values without a mark were called inactive. Calls come from the whole dose curve; as a rule, active = well fitted inhibition curve with a large enough effect; inconclusive = small, poorly fitted or top-dose-only effect, or another doubt; inactive = no such curve, though single readings can be large or run the other way.
# Test: Primary qHTS for delayed death inhibitors of the malarial parasite plastid, 96 hour incubation
# Details: P. falciparum luciferase reporter growth; series mostly up to 28.7 µM; activity change, negative = inhibition: at the top concentration
# In short: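 Compounds incubated with erythrocytes infected by luciferase-expressing P. falciparum (2% hematocrit, 0.05% parasitemia final) for 96 hours, 37 C in 5% CO2. Growth inhibition scored as decreased luciferase luminescence.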
# % is set by controls: 0 for no effect and ±100 for the full control effect; potency is the fitted concentration of half-maximal effect.
SMILES,"activity change, negative = inhibition",Potency
COc1ccccc1OCCC(=O)OCC(=O)NCc1ccccc1,45.9%,
CCOc1ccc(N(CC(=O)NCCOc2ccccc2OC)S(=O)(=O)c2ccccc2)cc1,0.187%,
COc1ccc(NC(=O)CN(C)C(=O)CNC(=O)C2CCCCC2)cc1,1.78%,
Nc1ccc(C(=O)NCc2ccccc2)cc1,52.7%,
CC(=O)N/C(=C\c1ccc(F)cc1)C(=O)NC(Cc1ccccc1)C(=O)O (configuration not stated),-1.95%,
O=C1CCN(CCCc2ccccc2)CCN1CCO,5.15%,
Nc1nonc1-n1nnc(C(=O)N/N=C/c2ccc(Cl)cc2)c1-c1ccc2c(c1)OCO2,,0.0657 µM (active)
Cc1ccc(-n2c(SCC(=O)NCc3ccc4c(c3)OCO4)nnc2-c2cccnc2)c(C)c1,,9.28 µM (active)
Cc1cccc2cc3c(N)c(C(=O)N4CCCc5ccccc54)sc3nc12,,11.7 µM (active)
O=C(NC1CCCC1)C(=O)c1c[nH]c2ccccc12,4.04%,
COc1cc2c(cc1OC)C(c1ccccc1Br)NC(=O)C2 (configuration not stated),0%,
COc1ccc(-c2csc(NC(=O)COC(=O)c3ccc(Br)o3)n2)cc1,212%,
CC(C)(C)NC(=O)NC(=O)COC(=O)C1c2ccccc2Oc2ccccc21,16.9%,
CCOC(=O)CNc1nc(Cl)nc(Nc2ccc(OC)cc2OC)n1,0.58%,
COc1cccc(NC(=O)[C@H](Cc2c[nH]c3ccccc23)NC(=O)[C@@H]2Cc3ccccc3CN2)c1,,11.7 µM (active)
O=C(C1CC(=O)N(C2CCCCC2)C1)N1CCN(c2ccccc2)CC1 (configuration not stated),-5.68%,
COc1ccc(CN2CCNC(=O)C2CC(=O)NCc2cn[nH]c2-c2ccccc2)c(F)c1 (configuration not stated),8.51%,
COc1ccc(CCN=C2SCC(=O)N2C)cc1OC,128%,
CCCc1cc(=O)[nH]c(SCC(=O)c2c(N)n(CC(C)C)c(=O)n(C)c2=O)n1,21.4%,
COc1ccc(/C=C(\C#N)C(=O)NCCCn2ccnc2)cc1,-13.6%,
CCOC(=O)c1ccc(NC(=O)c2nc[nH]c2C(=O)NCc2ccccc2)cc1,-3.51%,
CSc1n[nH]c(=S)n1N,-1.76%,

SMILES,"activity change, negative = inhibition",Potency
O=C(c1cc(COc2cccc(C(F)(F)F)c2)on1)N1CCSCC1,-9.38%,
CCOC(=O)c1ccc(NC(=O)CNC(=O)c2ccco2)cc1,254%,
Cc1cccc(N2CCN(C(=O)c3cccc(S(=O)(=O)N4CCc5ccccc5C4)c3)CC2C)c1 (configuration not stated),,11.7 µM (active)
COCCN(CCOC)c1nc(N)c2c(N)nc3c(c2c1C#N)CC(=O)N3Cc1ccc(Cl)cc1,,2.62 µM (active)
CN(C)c1ccc2c(=O)[nH][nH]c(=O)c2c1,-26.8%,
CC(=O)c1c(C)[nH]c(C(=O)OCC(=O)Nc2c(C)n(C)n(-c3ccccc3)c2=O)c1C,17.9%,
CCCOC(=O)C1=C(C)NC2=C(C(=O)C(C(=O)OC)C(C)C2)C1c1ccc(N(C)C)cc1 (configuration not stated),13.8%,
CC1CC(C)CN(C(=O)CCNC(=O)Cn2cnc3ccccc3c2=O)C1 (configuration not stated),-3.35%,
O=C(Nc1ccccc1F)C1C2C=CC3(O2)C1C(=O)N(c1cccnc1)C3C(=O)NC1CCCCC1 (configuration not stated),,13.1 µM (active)
O=C(CCC(=O)c1ccccc1)NCc1cccc(C(F)(F)F)c1,10.8%,
CCCOc1ccc(NC(=O)CC2C(=O)N(C)C(=S)N2Cc2ccc3c(c2)OCO3)cc1 (configuration not stated),,0.329 µM (active)
COc1cccc(Cn2cc(/C=N/NC(=O)c3cc(O)cc(O)c3)c3ccccc32)c1,-22.1%,
CN(C(=O)c1ccccc1)c1nccnc1C#N,-10%,
CC1CCN(C(=O)COC(=O)CCC(=O)c2cccs2)CC1,0.599%,
O=C(CN1CCN(S(=O)(=O)/C=C/c2ccccc2)CC1)Nc1ccc(N2CCOCC2)cc1,-2.43%,
COc1ccc(S(=O)(=O)NCC(c2ccco2)N2CCOCC2)cc1 (configuration not stated),1.25%,
CC(=O)N1CCc2cc(S(=O)(=O)NC3CCCCC3)ccc21,27.2%,
O=C(CSc1nc2[nH]ncc2c(=O)[nH]1)Nc1ccc(F)cc1,-3.5%,
Cc1ccc(OCc2nnc(SC3CCc4ccccc4C3=O)n2C)cc1 (configuration not stated),,13.1 µM (active)
COc1cccc(NC(=S)NCc2ccccn2)c1,6.5%,
CCOc1ccccc1NC(=O)C1CCC(CNc2c(N3CCOCC3)c(=O)c2=O)CC1 (configuration not stated),-10.4%,
O=C(N/N=C/c1ccco1)c1csc2c1CCCC2,1.77%,

SMILES,"activity change, negative = inhibition",Potency
CC(NS(=O)(=O)c1ccc(Cl)cc1)C(=O)Nc1ccc2c(c1)OCCO2 (configuration not stated),30.4%,
CN(NC(=O)c1ccccc1F)c1nc(C(F)(F)F)nc2ccccc12,,11.7 µM (active)
C(=C\c1ccccc1)/CSc1nnc(-c2cccnc2)n1Cc1ccco1,,10.4 µM (active)
Cc1nc(-c2nnc(SCC(=O)Nc3cc(C(F)(F)F)cc(C(F)(F)F)c3)n2C)cs1,25.6%,
COc1cc(Cl)c(C)cc1NC(=O)CSc1nnc(-c2ccco2)n1CC(C)C,,10.4 µM (active)
CCOC(=O)N1CCN(C(=O)C2CC(c3ccc(F)cc3)=NO2)CC1 (configuration not stated),,4.65 µM (active)
COc1ccccc1-n1c(SCC(=O)Nc2cccc(C(=O)O)c2)nnc1-c1ccccc1O,22.7%,
O=C(NCCCN1CCCCC1)C1CCCN(c2ncnc3c2nc2n3CCCCC2)C1 (configuration not stated),0.744%,
COc1ccc(OC)c(/C(C)=N\NC(=O)c2cc3cc(Cl)ccc3n2C)c1,0%,
COC(=O)C1=C(O)/C(=C/c2ccc(OCC(=O)Nc3ccccc3)cc2)N=C1C,6.94%,
Cc1cc(=O)n2nc(N3CCCC(C(=O)N4CCN(C)CC4)C3)sc2n1 (configuration not stated),42.1%,
CCCCc1ccc(NC(=O)CN2C(=O)NC(Cc3ccccc3)C2=O)cc1 (configuration not stated),2.93%,
Cc1ccc(NC(=S)N/N=C2/CCCc3c(C)cc(C)cc32)cc1,-20.2%,
O=C(NCCSCc1ccccc1)c1ccc(Cl)c(S(=O)(=O)N2CCOCC2)c1,,11.7 µM (active)
COc1ccc(C(=O)NC2CC(C)(C)NC(C)(C)C2)cc1OC,0%,
Cc1ccc2[nH]c(C)c(CCNC(=O)NC3CCCCC3)c2c1,,1.47 µM (active)
CCOC(=O)CC(=O)CSc1nc(-c2ccccc2)cc(-c2ccc(Cl)cc2)c1C#N,,7.38 µM (active)
O=C(NCCCN1CCCCCC1)C1CC(=O)N(C2CCCC2)C1 (configuration not stated),,3.7 µM (active)
COc1cccc(N(CC(=O)NC2CCCC2)C(=O)CCCC(=O)Nc2ccccn2)c1,-25.1%,
N/C(=N\OC(=O)Cc1ccccc1[N+](=O)[O-])c1ccc(Br)cc1,12.7% [at 5.75 µM],
O=C(O)c1cc(S(=O)(=O)Nc2ccc3cn[nH]c3c2)ccc1Br,12.5%,
Cc1nc2ccccc2c(=O)n1-c1ccc(F)c(NC(=O)c2cccs2)c1,12%,

SMILES,"activity change, negative = inhibition",Potency
O=C(Nc1ccn(Cc2ccc(F)cc2)n1)c1ccncc1,,9.28 µM (active)
Cn1c(-c2ccc(C(F)(F)F)cc2)cc2onc(-c3ccccc3)c2c1=O,241%,
COc1cc2cc(C(=O)N/N=C/c3cccc(OC)c3OC)[nH]c2cc1OC,-29.6%,
C=CCSc1ccc(S(=O)(=O)N2CCN(C)CC2)cn1,0.0245%,
Cc1nc(C(=O)N2CCCC(C(=O)c3ccc(Cl)cc3)C2)cs1 (configuration not stated),7.81%,
COC(=O)c1ccc(S(=O)(=O)N(CCO)Cc2ccccc2)n1C,4.12%,
C=CCn1c(COc2ccccc2)nnc1SCC(=O)NCC(=O)OCC,4.6%,
O=C(NCc1ccco1)/C(=C\c1cccc([N+](=O)[O-])c1)NC(=O)c1ccco1,23.6%,
Cc1cc(OCCCC(=O)NCCN2C(=O)S/C(=C\c3cccnc3)C2=O)ccc1Cl,,11.7 µM (active)
CCOC(=O)C1=C(C)Nc2sc(C(=O)c3ccc(Br)cc3)c(N)c2C1c1ccc(C(=O)OC)cc1 (configuration not stated),,6.57 µM (active)
Cn1nc(-c2ccccc2)c(-c2nc(-c3ccc(Cl)cc3)no2)c1Cl,13.6%,
[O-][N+]12CCCCC1CCCC2CO (configuration not stated),2.61%,
CN(C(=O)C1CCN(c2ncnc3c2nc2n3CCCCC2)CC1)C1CCCCC1,1.7%,
COc1cc(C(=S)NCc2ccccc2)cc(Br)c1O,11.7%,
COC(=O)c1ccc(NC(=O)c2cc3c(CO)cnc(C)c3oc2=Nc2cccc(C(N)=O)c2)cc1,1.25%,
COc1ccc(NC(C(=O)Nc2cccc(C(C)=O)c2)c2ccccc2)cc1 (configuration not stated),30.5%,
COc1ccccc1/C=C/C(=O)NC1CC2CCC1C2 (configuration not stated),9.8%,
O=C(O)/C=C/c1cn(Cc2ccccc2)nc1-c1cccs1,2.18%,
CCCCn1c(N)c(N(CCC(C)C)C(=O)c2ccc(COc3ccccc3)o2)c(=O)[nH]c1=O,-4.62%,
NC(=O)C1(C(N)=O)OC1c1ccc(Cl)cc1Cl (configuration not stated),8.12%,
O=C(NCC(=O)N(c1ccccc1)C(C(=O)NCC1CCCO1)c1ccccc1)c1cccs1 (configuration not stated),-23.4%,
Cn1c(=O)[nH]c(=O)c2c1nc(CN1CCN(c3ccccc3F)CC1)n2CCc1ccccc1,-25.9%,

SMILES,"activity change, negative = inhibition",Potency
Cc1ccc(NC(=O)CSc2nn3c(=O)c(C)nnc3s2)cc1Cl,,9.28 µM (active)
COC(=O)c1sc(N2CCN(Cc3ccccc3)CC2)nc1N,28.7%,
Cc1nc2nc(SCC(=O)NCc3ccco3)nn2c(C)c1Cc1ccccc1,,10.4 µM (active)
COC(=O)C1C(=O)NCC1c1ccc(C)cc1 (configuration not stated),9.9%,
COC(=O)c1ccccc1OCC(=O)N1CCN(c2ccc(Cl)cc2)CC1,10.6%,
O=C(CCN1C(=O)[C@@H]2Cc3ccccc3CN2C1=O)NCc1ccccc1,-23.2%,
CN1/C(=c2/s/c(=C3/C(=O)N(c4ccccc4)NC3=Nc3ccccc3)n(C)c2=O)C(C)(C)c2ccccc21,,11.7 µM (active)
O=P(O)(CN1CCCCCC1)C1Cc2ccccc2C1,-49.8%,
CC1CC(=O)Nc2ccccc2N1C(=O)COc1ccc2cc(Br)ccc2c1 (configuration not stated),,inactive
Cc1c(C(=O)N2CCCc3ccccc32)sc2nc(-c3ccccc3)cn12,-10.5%,
CCc1nc(SCC(=O)NNC(=O)c2ccc(C)cc2)c2ccccc2n1,16.4%,
CCCS(=O)(=O)Nc1ccc(-c2cn3c(n2)SCC3)cc1,60.1%,
OC(COc1cccc(OCC(O)CN2CCCC2)c1)CN1CCCC1 (configuration not stated),20.7%,
Cc1ccc(S(=O)(=O)N[C@@H](Cc2ccccc2)C(=O)N2CCC(C(=O)N[C@H](C(=O)O)C(C)O)CC2)cc1 (some centres not stated),4.81%,
CNS(=O)(=O)c1cccc(C(=O)OCCCC(=O)c2ccccc2)c1,-12.1%,
CCOc1ncccc1C(=O)OCC(=O)c1c[nH]c2ccccc12,-114%,
O=C(NCc1cccnc1)C12CC3CC(CC(C3)C1)C2,18.1%,
COc1ccc(C(CNCC(=O)Nc2ccccc2F)N(C)C)cc1 (configuration not stated),24.6%,
Cc1cccc(OCC(=O)NC2CC(C)(C)NC(C)(C)C2)c1,6.25%,
